Among the data in PubChem BioAssay AID624034 (National Center for Advancing Translational Sciences (NCATS), 2012) are Potency values, retold here.

Records with an inconclusive call do not appear. The source made the active and inactive calls. Calls come from the whole dose curve; as a rule, active = well fitted inhibition curve with a large enough effect; inconclusive = small, poorly fitted or top-dose-only effect; inactive = flat fitted curve, though single readings scatter.

Chain of Dual specificity protein kinase CLK4 (Homo sapiens) (Q9HAZ1 whole entry, looked up, canonical isoform): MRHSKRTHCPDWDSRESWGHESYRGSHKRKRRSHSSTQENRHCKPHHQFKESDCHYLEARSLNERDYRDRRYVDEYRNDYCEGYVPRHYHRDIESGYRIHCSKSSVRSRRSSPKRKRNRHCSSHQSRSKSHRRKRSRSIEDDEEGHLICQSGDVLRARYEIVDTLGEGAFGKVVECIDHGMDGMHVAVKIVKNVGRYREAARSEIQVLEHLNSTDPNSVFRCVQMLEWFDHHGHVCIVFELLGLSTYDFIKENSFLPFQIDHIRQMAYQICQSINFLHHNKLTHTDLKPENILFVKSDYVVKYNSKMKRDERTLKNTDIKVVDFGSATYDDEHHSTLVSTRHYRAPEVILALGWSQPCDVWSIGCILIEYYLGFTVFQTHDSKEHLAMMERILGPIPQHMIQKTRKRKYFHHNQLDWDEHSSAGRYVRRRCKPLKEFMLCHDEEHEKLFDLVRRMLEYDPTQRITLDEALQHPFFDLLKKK

This assay concerns the target Dual specificity protein kinase CLK4 (Homo sapiens) (UniProt Q9HAZ1). Put plainly: Reaction Biology data for inhibitors of CLK4: Probe SAR. Particulars: Reaction Biology CLK4 kinase assay, 10 uM ATP; series mostly up to 10 µM. The source says:
Alternative splicing of pre-mRNAs plays a major role in the regulation of eukaryotic gene expression. Alternative splicing is now thought to be one of the primary reasons for the complexity of higher organisms leading to an average of three protein isoforms per gene. Aberrant splicing can lead to a number of diseases and is known to play a role in rare genetic diseases such as progeria syndrome. Hutchinson-Gilford Progeria Syndrome (HGPS) is a pediatric premature aging disease caused by a spontaneous mutation in the lamin A/C (LMNA) gene due to a single point mutation in the lamin A gene effecting 1 in 4 million people. To identify both specific splicing modulators of the lamin A gene as well as general splicing modulators, a cell-based HTS assay was developed using a minigene reporter system (AIDs, 1459 & 1487). […] This AID summarizes the characterization of lead compounds in Clk4. NIH Molecular Libraries Probe Production Centers Network [MLPCN] NIH Chemical Genomics Center [NCGC] MLPCN Grant: MH084827 Assay Submitter (PI): Tom Misteli
Compound IC50s were determined at Reaction Biology (http://www.reactionbiology.com) with ten concentration points starting at 10 uM in the assay using a 3-fold dilution series. The control compound staurosporine was also tested in the 10-dose IC50 mode with the same 3-fold serial dilution, again starting at 10 uM. All kinase reactions were performed using 10 uM ATP in the assay. 100% activity was taken from kinase reactions with DMSO alone (the vehicle used for compound stock solutions).
For `COc1cccc(-c2ccnc(NCc3ccc(Cl)cc3)n2)c1`, the Potency was 6810 nM (active).

Turning to `Brc1cc(Br)cc(CNc2nccc(-c3ccc4c(c3)OCO4)n2)c1`, the Potency is 9.4 nM (active).

`c1nc(NCC2CCCO2)c2cc(-c3ccc4c(c3)OCO4)ccc2n1` (configuration not stated): the Potency was 50.1 nM (active).

With `COc1ccc(-c2ccnc(NCc3ccc(Cl)c(Cl)c3)n2)cc1OC`, the Potency result is “inactive”.

`Cc1nc(CN(C)c2ncnc3ccc(-c4ccc5[nH]ncc5c4)cc23)cs1`: the Potency is 37.7 nM (active).

For `c1cncc(CNc2ccnc(-c3ccc4[nH]ncc4c3)n2)c1`, the Potency is 574 nM (active).

`Clc1cc(Cl)cc(CNc2ncncc2-c2ccc3c(c2)OCO3)c1`: the Potency was 68.2 nM (active).

As to `FC(F)(F)c1cccc(Nc2nccc(-c3ccc4c(c3)OCO4)n2)c1`, the Potency is 41.7 nM (active).

As for `c1cncc(CNc2ccnc(-c3ccc4cn[nH]c4c3)n2)c1`, the Potency was 1290 nM (active).

On to `COc1ccc(-c2ccnc(NCc3ccc(Cl)c(Cl)c3)n2)cc1`, for which the Potency was 91.7 nM (active).

`Clc1ccc(CNc2nccc(-c3ccc4c(c3)OCO4)n2)cc1Cl`: the Potency is 14.4 nM (active).

Consider `COc1cccc(-c2ccnc(NCc3ccc(Cl)c(Cl)c3)n2)c1`, for which the Potency was 3860 nM (active).

On to `O=[N+]([O-])c1cc(Nc2nccc(-c3ccc4c(c3)OCO4)n2)cc(C(F)(F)F)c1`, for which the Potency was 23.1 nM (active).

In the case of `Cc1c(-c2ccnc(NCc3cccnc3)n2)sc(=O)n1C`, the Potency is 87.8 nM (active).

Consider `Clc1ccc(CNc2nccc(-c3ccc4cn[nH]c4c3)n2)cc1Cl`, for which the Potency was 123 nM (active).

As to `COc1ccc(-c2ccnc(NCc3ccc(Cl)cc3)n2)cc1`, the Potency is 319 nM (active).

Take `Clc1ccc(CNc2nccc(-c3ccc4[nH]ncc4c3)n2)cc1Cl`: the Potency was 30.3 nM (active).

With `FC(F)(F)c1cc(Br)cc(Nc2nccc(-c3ccc4c(c3)OCO4)n2)c1`, the Potency is 85.5 nM (active).

In the case of `Clc1ccc(CNc2ncncc2-c2ccc3c(c2)OCO3)cc1Cl`, the Potency was 526 nM (active).

With `Brc1ccc(CNc2nccc(-c3ccc4c(c3)OCO4)n2)cc1Br`, the Potency is 17.7 nM (active).

Turning to `c1cc(-c2ccc3c(c2)OCO3)nc(Nc2ccc3c(c2)OCO3)n1`, the Potency was 74.8 nM (active).

With `Cc1c(-c2ccnc(NCc3ccc(Cl)cc3)n2)sc(=O)n1C`, the Potency was 273 nM (active).

`c1cncc(CNc2nccc(-c3ccc4[nH]ncc4c3)n2)c1`: the Potency is 60 nM (active).

As for `Clc1ccc(CNc2nccc(-c3ccc4c(c3)OCCO4)n2)cc1Cl`, the Potency was 13.1 nM (active).

`Cc1nc(CNc2ncnc3ccc(-c4ccc5c(c4)OCO5)cc23)cs1`: the Potency is 25 nM (active).

In the case of `c1cncc(CNc2nccc(-c3ccc4c(c3)OCO4)n2)c1`, the Potency is 15.9 nM (active).

For `Cc1nc(CN(C)c2ncnc3ccc(-c4ccc5c(c4)OCO5)cc23)cs1`, the Potency was 15.9 nM (active).
